# Compound activity: PubChem BioAssay, National Center for Advancing Translational Sciences (NCATS)
# This is a sample that favours compounds with a hit; in the whole collection about 2.4% have one here.
# D2 PAM-1 = potentiates the human D2 dopamine receptor allosterically. potentiation, % (concentration not given with the values). DiscoveRx D2 beta-arrestin cells, luminescence, 90 min; 100% = 57 uM dopamine signal. AID 624464. P14416. 0.23% of 360,000 active; in the data active = potentiation above about 50%
# Target sequence (P14416 whole entry, looked up): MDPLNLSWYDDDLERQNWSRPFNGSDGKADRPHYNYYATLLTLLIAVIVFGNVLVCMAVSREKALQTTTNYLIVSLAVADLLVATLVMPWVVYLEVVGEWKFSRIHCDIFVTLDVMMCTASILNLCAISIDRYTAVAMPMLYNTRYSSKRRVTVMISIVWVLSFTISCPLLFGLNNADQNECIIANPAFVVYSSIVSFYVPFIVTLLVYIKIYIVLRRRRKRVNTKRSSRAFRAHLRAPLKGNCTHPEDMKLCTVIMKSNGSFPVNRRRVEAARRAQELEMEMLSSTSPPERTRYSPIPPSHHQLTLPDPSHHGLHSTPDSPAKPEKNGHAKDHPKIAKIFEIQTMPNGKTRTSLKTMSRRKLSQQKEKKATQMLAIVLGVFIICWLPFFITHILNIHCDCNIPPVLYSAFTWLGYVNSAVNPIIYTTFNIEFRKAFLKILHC
#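 D2 cells co-treated with compound plus 50 nM dopamine (EC20) for 90 min at 37 deg C to detect potentiation. Beta-arrestin recruitment was read as enzyme-fragment luminescence after 1 h at ambient temperature. Full response was set by 57 uM dopamine.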
# D2 ag-1 = agonists of human D2 dopamine receptor (beta-arrestin); DiscoveRx PathHunter D2 beta-arrestin, luminescence, 90 min; 100% = 57 uM dopamine signal; P14416; AID 624465; activation, % (concentration not given with the values); 0.084% of 360,000 active; in the data active = activation above about 40%
#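 DiscoveRx PathHunter D2 beta-arrestin cells (2,100/well) attached overnight, then compound-stimulated 90 min at 37 C in HBSS/10 mM HEPES/0.1% Tween-20 buffer; beta-galactosidase complementation read by luminescence after 1 h at ambient temperature. Dopamine 57 uM final (EC100) as control.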
# D2 antag = antagonists of human D2 dopamine receptor. P14416. HEK293 TREx D2 cells, calcium flux, dopamine EC80. inhibition, % at 10 µM. 2% of 340,000 active. AID 485344; in the data active = inhibition above about 30%; inactive = below that, where a call was filed; note: 0% is about no effect
#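 Cells plated overnight at 30 C with tetracycline; no-wash calcium dye, 30–90 min RT; 10 s baseline; compound pinned; 180 s read; EC80 dopamine added; another 180 s read.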
# D2 PAM-2 = D2 dopamine receptor (human) potentiation | P14416 | HEK293 T-REx D2, calcium flux, EC20 dopamine potentiation | potentiation, % at 10 µM | 0.34% of 340,000 active | AID 485347;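 active = potentiation over 3 SD above the plate norm, cut at about 30% in these data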; note: 0% is about no effect
#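 Tetracycline-induced HEK293 T-REx cells force-coupled to calcium signalling expressed D2; compounds were pin-added after a 10 s baseline, read kinetically 180 s, then an EC20 dopamine challenge followed with a further 180 s calcium read.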
# D2 ag-2 = activates the human D2 dopamine receptor. HEK293 T-REx D2 cells, calcium flux agonist mode. activation, % at 2 µM. AID 485358. 0.53% of 340,000 active;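 active = activation over 3 SD above normal in the single-dose calcium agonist read, cut at about 30% in these data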; note: 0% is about no effect
#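 Tetracycline-induced HEK293 T-REx cells with force-coupled D2 receptor, plated overnight at 30 C, loaded with no-wash calcium dye. After a 10 s baseline, compound was pin-added and calcium flux read kinetically for 180 s; calcium rises flagged agonists.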
# * marks the source's active call; other numbers are inactive results; ? = inconclusive; · = no result given.
SMILES,D2 PAM-1,D2 ag-1,D2 antag,D2 PAM-2,D2 ag-2
O=C1c2cccc3c([N+](=O)[O-])ccc(c23)C(=O)N1O,4,42*,27,-2,0
Cc1cc(N2CCCC2)ccc1/C=C1/C(=O)N(C)C(=S)N1C,-6,-4,59*,-3,8
Cc1ccc(C(=O)Nc2ccc3c(c2)OCO3)cc1NC(=O)c1ccco1,4,-19,48*,-3,1
CCN(CC(=O)Nc1cc(Cl)ccc1C)C(=O)COc1cccc2c1OC(C)(C)C2,-30,-3,43*,-22,1
COCCNCCCOc1ccc(Cl)cc1Br,-15,-2,-2,-23,1
N#C/C(=C\c1ccc(-c2ccccc2[N+](=O)[O-])o1)C(=O)Nc1nc(-c2cccs2)cs1,-38,-9,32*,16,0
COc1ccccc1-c1cc2nc(C)c(CCC(=O)NCCc3cccc(C)c3)c(C)n2n1,·,·,·,·,-1
CCN(CC)c1ccc(/C=C2\C(=O)c3ccc(C(=O)O)cc3C2=O)cc1,-4,-4,54*,-1,110*
Cc1cccc(C)c1NC(=O)Cn1c(=O)n(Cc2ccco2)c(=O)c2ccc(C(=O)NC3CCCC3)cc21,·,·,·,5,0
CC1Cc2ccccc2N1C(=O)C12CCC(C)(C(=O)C1)C2(C)C (stereo unspecified),-15,0,32*,·,1
COc1cc(C(C)=O)ccc1OCCCN1CCC(Cc2ccccc2)CC1,-11,-2,35*,7,-2
COc1ccc(C(=O)/C=C/Nc2ccc(S(=O)(=O)Nc3cc(OC)nc(OC)n3)cc2)c(OC)c1,2,-2,31*,7,0
CC1(C)ON(C2CCCCC2)[C@H]2c3nc4ccccc4n3C[C@H]21,0,0,39*,1,2
CCCNS(=O)(=O)c1ccc(OCC(=O)OC)cc1,9,2,6,-6,1
Cc1ccc(NC(=O)CCCn2c(=O)c3cccn3c3cccnc32)cc1C,·,·,·,3,0
CCCN(CCC)CCCNC(=O)c1nn(C)c2c1CS(=O)(=O)c1ccccc1-2,·,·,·,6,-2
Cc1[nH]c2ccc(C(=O)NCCCN3CCN(C)CC3)cc2c1C,-19,-2,1,-5,-1
CCOC(=O)CNC(=O)c1ccc2c(c1)OCCO2,-3,-2,-3,-7,0
COc1cccc(NC(=O)c2nn(-c3ccc(C)cc3)c(=O)n(C)c2=O)c1,·,·,·,-12,0
C=CCNC(=O)c1cc(Cl)ccc1Cl,-4,0,-15,33*,0
Cc1nn(-c2ccccc2)c(Cl)c1/C=N/N1CCN(c2ccccn2)CC1,-6,-1,3,-11,-1
COc1ccc(Cc2noc(-c3ccccc3)n2)cc1OC,-2,0,33*,1,2
O=C(NCCc1ccccc1)C1CCN(S(=O)(=O)c2cccs2)CC1,-3,-2,-5,-14,0
COc1ccc(C(=O)O/N=C(\N)c2cccc(C)c2)cc1OC,27,?,-3,9,0
CCC1CCCCN1CCCNC(=O)CS(=O)Cc1nc(-c2ccc(OC)c(OC)c2)oc1C (stereo unspecified),-8,-4,36*,2,2
SMILES,D2 PAM-1,D2 ag-1,D2 antag,D2 PAM-2,D2 ag-2
CC(C)/C=C(/C(=O)c1ccc(Cl)cc1Cl)n1cncn1,21,46*,2,6,1
CNC(=O)CSc1nnnn1-c1cc(C)ccc1C,-13,-4,4,46*,-1
CCCN1CC23C=CC(O2)C(C(=O)O)C3C1=O (stereo unspecified),-2,-2,48*,6,1
CCCN(CCC)CCCNC(=S)Nc1ccc2nc(N3CCCC3)cc(C)c2c1,-17,-3,-20,-4,4
COc1ccc2c(c1)C(C)CC(C)(C)N2C(=O)CSc1nc2ccccc2s1 (stereo unspecified),17,-4,14,-6,0
Cc1nn(CC(=O)N2CCN(c3ccccc3)CC2)c(=O)c2cc3cc(F)ccc3n12,·,·,·,6,0
CCCCNC(=O)Nc1ccc2c(c1)N(C)C(=O)c1ccccc1S2,-15,-1,46*,-17,1
COc1ccc(C(=O)c2cn(CC(=O)Nc3ccc4c(c3)OCO4)c3ccc(OC)cc3c2=O)cc1,·,·,·,·,0
Cc1cccc(-c2noc(-c3ccccc3OCC(=O)Nc3ccccc3[N+](=O)[O-])n2)c1,·,·,·,10,-2
O=C(Nc1nnc(SCC(=O)N2CCCCC2)s1)C1CCCCC1,5,-3,7,37*,0
Cc1nc(SCC(=O)Nc2ccc(F)cc2)c(C#N)c(C)c1CC(=O)c1ccc(Br)cc1,-4,-3,44*,1,-1
COCCN(CC(=O)Nc1cccc(C)c1C)C(=O)c1ccc2ccccc2n1,-8,-2,25,7,0
COc1ccc(CNC(=O)C(C)OC(=O)c2cccs2)cc1 (stereo unspecified),1,-4,-3,33*,0
O=C(Cn1nc(-c2ccccc2)ccc1=O)NCCN1CCN(c2cccc(Cl)c2)CC1,-14,-1,64*,-19,0
Fc1ccc(NC(=S)NC2CC3CCC(C2)N3Cc2ccco2)cc1 (stereo unspecified),-16,-3,·,·,·
Cc1ccccc1CSc1ncc(CO)n1Cc1ccc(F)cc1,·,·,·,-1,1
COCCn1c(=O)[nH]c2cc(C(=O)NCCN3CCN(c4ccccc4F)CC3)ccc2c1=O,18,?,96*,-21,83*
CCCC(=O)Nc1ccc2oc(-c3ccncc3)nc2c1,-6,-1,1,34*,-1
CN1CCN(c2nc(-c3cccs3)cc(C(F)(F)F)n2)CC1,-23,-1,32*,-15,-1
CC(C)CN1CCC(=O)N([C@H](CSc2ccc(Br)cc2)Cc2ccccc2)CC1,-9,2,36*,-10,0
CCCSc1nc(-c2ccccc2)[nH]c1S(=O)(=O)c1ccc(C)cc1,·,·,·,-30,·
CC(C)(C)c1ccc(C(=O)N2CCC(c3nc4ccccc4o3)CC2)cc1,·,·,·,-4,-1
O=C(Nc1ccc(F)cc1F)c1ccc(-n2cnc3cccnc32)cc1,·,·,·,-2,1
Cc1cc2oc3c(c(=O)c2cc1C)C(c1ccc(C(C)C)cc1)N(c1nc(C)c(C)s1)C3=O (stereo unspecified),·,·,·,-5,·
CC(C)(C)Cn1c(=O)[nH]c(=O)c2cc([N+](=O)[O-])cnc21,-6,-2,35*,-1,-1
CCCOc1ccc(N/C=C/C(=O)c2cc(OC)c(OC)c(OC)c2)cc1,83*,1,1,-9,-1
